# Marburg entry inh – qHTS for inhibitors of binding or entry into cells for Marburg Virus. Potency, µM (highest dose often 37.8 µM), without a hit: at the top dose activity change, negative = inhibition, hits mostly inhibitors. AID 540276, 2011. 1.8% of 300,000 active. Marburg virus pseudotyped entry inhibition, cell reporter; calls by dose curve; tested in HEK293 cells; also: potency is read from the fitted curve at half-maximal effect; % is scaled to controls: 0 for no effect and ±100 for the full control effect
# Shiga toxin inh – A qHTS for Small Molecule Inhibitors of Shiga Toxin. 9.2% of 290,000 active. inhibition, % at 38.7 µM. Vero cells, Shiga toxin protein synthesis inhibition reporter; in the data active = inhibition mostly above about 28%, no sharp cut-off; inactive = mostly below about 43%; also: 0% is about no effect
# Lassa entry inh – qHTS for Inhibitors of binding or entry into cells for Lassa Virus. 1.2% of 300,000 active. Potency, µM (top dose mostly 37.9 µM), without a hit: at the highest dose activity change, negative = inhibition, hits mostly inhibitors. Lassa virus pseudotype entry inhibition, cell reporter; calls by dose curve; tested in HEK293 cells; also: potency is read from the fitted curve at half-maximal effect; % is scaled to controls: 0 for no effect and ±100 for the full control effect; nearly all actives have a fitted effect of over 50% in size
# CHX counter – Cycloheximide Counterscreen for Small Molecule Inhibitors of Shiga Toxin. 12% of 300,000 active. AID 2314, 2010. cell reporter, cycloheximide protein synthesis inhibition counterscreen. max response, %; in the data active = max response mostly above about 13%, no sharp cut-off; inactive = mostly below about 14%; also: read at 38.3 µM for the half of the compounds with a filed dose; 0% is about no effect
# * = called active by the depositor; ? = inconclusive; · = not tested or not shown; [ ] = remark or other dose. Most compounds without a hit are left out; they make up all but 12% or so of the library.
SMILES,Marburg entry inh,Shiga toxin inh,Lassa entry inh,CHX counter
CCOC(=O)Oc1ccc2c(=O)c(Oc3cc(C)cc(C)c3)coc2c1,-12.8%,-17.5,-20.0%,1.3
CC(C)(C)c1cc(C(=O)N/N=C/c2ccncc2)n[nH]1,·,-19.3,·,-1.8
COCCNC(=O)C(OC(=O)c1ccco1)c1ccc(OC)cc1 (configuration not stated),5.4%[46.1 µM],·,?,·
CCOc1ccc(NC(=O)C(=O)NCCN2CCN(S(=O)(=O)c3ccc(C)cc3)CC2)cc1,?,-5.8,17.1%,-3.3
O=C(c1cc(COc2ccc(F)cc2F)on1)N1CCCC(c2ccccc2)C1 (configuration not stated),?,28.3,7.08µM*,18.6*
CCC(Oc1ccccc1)C(=O)Nc1nc2ccccc2[nH]1 (configuration not stated),1.8%,35.5,14.0%,21.3*
O=C(NCC(=O)N1CCN(c2ncccn2)CC1)c1cccs1,?,46.1,?,32.9*
O=C(N/N=C/c1cccc(O)c1)NC1CCCCC1,-4.8%[46.1 µM],89.3*,-17.2%,29.7
CCCCN(CC)CCCNC(=O)Nc1sc2nc3n(c(=O)c2c1C)CCC(C)CC3 (configuration not stated),10µM*,·,·,·
COc1ccc(CN2CCNC(=O)C2CC(=O)N(C)Cc2ccon2)c(F)c1 (configuration not stated),29.9%,-38.2,15.2%,-2.2
O=C(Cc1ccccc1)Nc1ccccc1C(=O)N1CCCCCC1,·,-6.6,·,5.9
Cn1nc(C(=O)N2CCCCC2)c2c1-c1ccccc1S(=O)(=O)C2,·,0.5,·,8.8
Cc1cccc(NC(=O)c2ccc(S(=O)(=O)N3CCOCC3)cc2)c1C,27.3%[46.1 µM],2.8,7.7%,1.4
COc1cc(/C=N/OCC(=O)NC2CCCCC2)ccc1OCc1ccccc1,-6.2%,152.2*,4.8%,54.6*
CC(C)NC(=O)CCn1c(SCc2c(F)cccc2Cl)nc2c(sc3ccccc32)c1=O,-17.8%[46.1 µM],·,25.5%[46.1 µM],·
CCCCNC(=O)CC1N=C2c3ccccc3N=C(SCC(=O)Nc3ccc(OC)cc3)N2C1=O (configuration not stated),13.1%,26.2,6.0%,10.7
O=C1/C(=C/c2ccc(Br)cc2)Oc2cc(O)ccc21,?,60.8*,20.0%[46.1 µM],28.6*
Cc1cc(C(=O)COC(=O)c2nccnc2N)c(C)n1C,?,103.5*,?,41.7*
O=C(/C=C/c1ccc(I)cc1)c1ccc(B(O)O)cc1,·,15.7*,·,28.7*
C/C(=N\NC(=O)c1cc2ccccc2cc1O)c1ccccn1,?,26.6,?,24.7*
COc1cc2c(cc1OC)C(c1ccc([N+](=O)[O-])cc1)NC(=O)C2 (configuration not stated),·,-9.0,·,-3.0
O=C(/C=C/c1c(F)cccc1Cl)N1CCOCC1,·,51.0*,·,48.4*
CC(C)(C)c1cc(/C=C2\NC(=O)NC2=O)cc(C(C)(C)C)c1O,·,30.1,·,25.4*
CCOC(=O)c1ccc(N2CCN(c3ccccc3OC)CC2)c(NC(=O)Nc2ccc(CC)cc2)c1,·,·,21.6%[46.1 µM],·
O=C(OCC(=O)N1CCN(c2ccccc2)CC1)c1cccs1,?,·,-7.5%[46.1 µM],·
SMILES,Marburg entry inh,Shiga toxin inh,Lassa entry inh,CHX counter
CCn1c(=O)cc(OCC(=O)N2CCN(c3ccccc3OC)CC2)c2ccccc21,4.0%[46.1 µM],·,?,·
O=c1[nH]ncc(N/N=C/c2ccccc2)c1Cl,15.5%,20.0,6.5%,5.4
CCOC(=O)c1ccc(NC(=O)CN2C(=O)CSC2=O)cc1,24.0%,59.3,-7.7%,23.3*
Cc1cccc(C)c1OCc1cc(C(=O)N(C)Cc2cc(C3CC3)n[nH]2)no1,-1.8%,50.2*,-12.8%,32.1*
CCc1ccc2c(c1)C(=O)c1ccccc1C2=O,4.9%,14.0*,18.1%,42.9*
O=C1Nc2ccccc2/C1=C/c1cccnc1,?,-8.9,?,-0.9
CCOc1ccc(C(=O)Nc2ccc3c(c2)OCCO3)cc1[N+](=O)[O-],13.5%[46.1 µM],66.7,-17.4%,13.6
CC(C)(C)C1C/C(=C/c2ccccn2)C(=O)/C(=C/c2ccccn2)C1 (configuration not stated),·,-22.6,·,-11.1
Cc1ccc(Sc2ncccc2COC(=O)Nc2ccccc2)cc1,-28.5%,-9.0,15.8µM*,-0.9
O=C1C(Cl)=C(NCCCO)C(=O)c2ccccc21,?,12.8,-18.2%,13.8*
CN(C)CCN(C(=O)c1ccc2c(c1)OCCO2)c1nc2cc3c(cc2s1)OCO3,-19.5%,71.0,20.3%,55.1*
O=[N+]([O-])c1cccc2c[nH]nc12,-22.3%,·,·,·
CCN(CC)CCN(C(=O)c1ccc2ncsc2c1)c1nc2cc3c(cc2s1)OCO3,?,125.4*,6.2%[46.1 µM],75.1*
CC(=O)c1ccc(OCc2cc(C(=O)NC(C)CCn3cccn3)no2)cc1 (configuration not stated),0.5%,111.1*,3.1%,65.5*
O=Cc1c(OCc2ccccc2)ccc2ccccc12,?,77.9*,-3.7%,46.9*
COc1ccccc1Nc1c2c(nc3ccc(NC(=O)c4ccccc4F)cc13)CCCC2,3.16µM*,·,?,·

# Compound activity: PubChem, National Center for Advancing Translational Sciences (NCATS)
